Source: PubChem BioAssay
M1 ag = human M1 muscarinic receptor agonists, primary screen, Fluo-8 calcium fluorescence, CHO-K1 cells, HTS; activation, % at 3 µM; CHO-K1 hM1, agonist mode; 0% DMSO, 100% acetylcholine EC100; 360,000 tested, 0.33% active;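 active = activation above the run's mean compound activation plus 3 SD, cut at about 16% in these data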;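 note: peak over basal fluorescence ratio within a 140 s kinetic read after compound addition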
Target sequence (P11229 whole entry, looked up): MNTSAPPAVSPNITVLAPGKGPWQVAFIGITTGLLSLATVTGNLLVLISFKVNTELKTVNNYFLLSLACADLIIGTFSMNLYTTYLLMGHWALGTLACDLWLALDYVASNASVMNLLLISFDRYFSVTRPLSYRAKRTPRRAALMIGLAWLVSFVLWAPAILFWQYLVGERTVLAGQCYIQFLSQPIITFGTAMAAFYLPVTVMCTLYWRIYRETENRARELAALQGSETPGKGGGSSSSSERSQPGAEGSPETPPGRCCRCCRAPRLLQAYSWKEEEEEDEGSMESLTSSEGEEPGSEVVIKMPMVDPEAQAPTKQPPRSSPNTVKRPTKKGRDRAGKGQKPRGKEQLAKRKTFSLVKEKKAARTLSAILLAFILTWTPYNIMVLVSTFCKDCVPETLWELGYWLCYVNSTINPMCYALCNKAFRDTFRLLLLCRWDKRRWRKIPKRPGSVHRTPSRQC
CHO-K1 Ca ag = counter-screen for M1 agonists: effect in parental CHO-K1 cells; AID 602248, 2012; 360,000 tested, 0.48% active; activation, % at 3 µM; Fluo-8 calcium fluorescence; scaled to maximal ATP response, vehicle zero; in the data active = activation above about 15%;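 note: untransfected CHO-K1 host cells lacking M1 receptor as counterscreen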
M1 PAM parental = nonselective calcium activators in parental CHO-K1 cells, primary screen, counter-screen for M1 PAM project, cell-based, Fluo-8 calcium fluorescence, full deck, 1536-well | ATP EC20; 0% at ATP EC20, 100% at ATP max | activation, % at 3 µM | AID 602247, 2012 | 360,000 tested, 0.02% active;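 active = activation above the run cutoff, the mean activation of all test compounds plus 3 SD, cut at about 40% in these data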;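 note: peak over basal fluorescence ratio in a 140 s read after ATP addition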
M1 PAM = human M1 muscarinic receptor positive allosteric modulators, primary screen, CHO-K1 cells, Fluo-8 calcium fluorescence, 1536-well. CHO-K1 hM1, ACh EC20; 0% = ACh EC20, 100% = maximal ACh. activation, % at 3 µM. 360,000 tested, 0.088% active. AID 588819, 2011; in the data active = activation above about 19%, passing the limit was not always enough
CHRM1 antagonist = human M1 muscarinic receptor antagonists, primary screen, CHO-K1 cells, Fluo-8 calcium fluorescence, 1536-well; Muscarinic acetylcholine receptor M1 (Homo sapiens), P11229; CHO-K1 hM1, ACh EC80 antagonist; inhibition, % at 3 µM; 360,000 tested, 1.3% active; AID 588852, 2011;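 active = percent inhibition above its own plate's cutoff, namely the mean of that plate's compound wells plus 3 SD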;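 note: peak over basal fluorescence ratio during 140 s after agonist addition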
CHO-K1 Ca antag = M1 antagonist counterscreen hit in parental CHO-K1 cells | ATP-induced calcium, Fluo-8 fluorescence | inhibition, % at 3 µM | 360,000 tested, 0.6% active | AID 602250;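 active = inhibition above a per-plate cutoff, the plate's mean sample inhibition plus 3 SD, cut at about 24% in these data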
Each line names hits and unclear results; the compound was inactive in the other large screens. Rows were chosen to be rich in hits. Some 2.4% of all compounds tested hit in one or more screens of this group.

CCOC(CNC(=O)Cc1c(C)nc2c(-c3ccccc3)c(C)nn2c1C)OCC	none
CCN1CCN(CCNC(=O)c2ccc(/C=C3/Sc4ccccc4N(Cc4cccc(Cl)c4)C3=O)cc2)CC1	CHRM1 antagonist 57
C/C(=N\N1CCCCC1)c1ccccc1O	M1 ag 22
O=C(CCCOC(=O)c1cccnc1Cl)c1ccc(Br)cc1	none
Cc1ccc(COc2ccsc2C(=O)O)cc1	CHO-K1 Ca ag 15.1
CCN(CC)CCOC(=O)CCc1cccc2ccccc12	none
COc1cccc(CN(C)C(=O)c2ccc(OCC(=O)Nc3cccc(C(F)(F)F)c3)c(OC)c2)c1	CHRM1 antagonist 40
COC(=O)CS(=O)(=O)c1ccsc1C(=O)Nc1ccc(F)c(F)c1	none
CCN(CC)c1nc(-c2ccccn2)nc(-c2ccccc2)c1C#N	none
N#Cc1c(N)[nH]c(=S)c(C#N)c1-c1ccccc1	CHO-K1 Ca antag 24.1
Cc1cc(C)n(CC(O)COc2c(C)cccc2C)n1 (stereo not given)	none
Cc1nc2c(OCc3ccc(OC(F)F)cc3)cccn2c1N(C)C(=O)CCC1CCCC1	none
O=C(CN1CCN(S(=O)(=O)c2ccc(Br)cc2)CC1)Nc1ccc(F)cc1	none
O=C(Nc1ccc(N2CCOCC2)cc1)Nc1ccc(Cl)c(Cl)c1	CHRM1 antagonist 54.8, CHO-K1 Ca antag 33.3
CCC(C)NCCOCCOc1cc(C)c(Cl)c(C)c1 (stereo not given)	CHRM1 antagonist 54
CC(C)C[C@H]1CNC(=S)N1CC1CCN(CCCCc2ccccc2)CC1	CHRM1 antagonist 51.7
CN(C)CC(c1ccccc1)c1ccccc1	none
O=C(O)CCCn1cc(NC(=O)c2c(F)cccc2F)cn1	CHO-K1 Ca ag 16.4
Cc1ccc(NS(=O)(=O)c2ccc(C(=O)NCc3ccccn3)cc2)cc1	M1 ag 28.2, CHO-K1 Ca ag 19.0
C[C@H](CO)N1C[C@H](C)[C@@H](CN(C)CC2CC2)OCc2cnnn2CCCC1=O	none
Cc1ccccc1Oc1ccc2c(c1)[C@@H]1C[C@H](N(C)C(=O)c3cccnc3)[C@H]([C@H](C)O)C(=O)N1CC2	CHO-K1 Ca antag 33
Cc1ccc(S(=O)(=O)NC(=O)NCc2ccccc2)cc1	CHO-K1 Ca antag 28.2
CN(C)CCCNc1ncnc2scc(-c3ccccc3)c12	CHRM1 antagonist 48.1
Cc1ccccc1N(CC(=O)N/N=C/c1ccc(Cl)cc1)C(=O)c1ccccc1	CHO-K1 Ca antag 26
Cn1c(=O)[nH]c(=O)c2c1nc(N1CCc3ccccc3C1)n2CCSc1nc2ccccc2s1	none
COC(=O)c1cc(Br)ccc1NC(=O)Nc1ccccc1	none
O=C(NCCCN1CCCC1)c1ccc(CS(=O)(=O)c2c(Cl)cccc2Cl)o1	none
CCOC(=O)C1(C)CCCCN1C(=O)c1cccnc1 (stereo not given)	M1 PAM 27
O=S(=O)(c1ccc(Oc2ccc(S(=O)(=O)N(CCO)CCO)cc2)cc1)N(CCO)CCO	none
CN(C)c1ccc(C(=O)Nc2cccc(S(=O)(=O)N3CCCC3)c2)cc1	CHRM1 antagonist 46
O=C(O)Cn1c(-c2ccccc2)cc2ccccc21	none
Clc1ccc(C2=C3CCCCn4c(-c5ccccc5)c[n+](c43)C2)cc1	none
Cc1ccc(-c2csc(N3CCC(NS(=O)(=O)c4ccc5c(c4)OCCO5)CC3)n2)cc1	CHRM1 antagonist 19
COc1cc(OC)c(-n2cc(-c3ccc(OC)c(OC)c3)[nH]c2=S)cc1Cl	none
O=C(CCCCN1CCCCC1)c1ccccc1	none
CCN1CCN(C(=O)C2CCC(=O)N(Cc3cccc(C(F)(F)F)c3)C2)CC1 (stereo not given)	none
CN(C)[C@@H]1CCC[C@H]1OC(=O)C(c1ccccc1)c1ccccc1	CHRM1 antagonist 92
C[C@@H](c1ccccc1)N1Cc2ccccc2Oc2cc(Br)ccc2S1(=O)=O	none
Cc1ccc(N(C(=O)c2ccco2)C2C=CS(=O)(=O)C2)cc1 (stereo not given)	none
Cc1nonc1NC(=O)CSc1nc2ccc(Cl)cc2[nH]1	CHO-K1 Ca antag 34.1
Cc1ccccc1C(=O)Nc1cccc(C(=O)Nc2ccccc2C(=O)O)c1	CHO-K1 Ca antag 26
COc1cc(F)ccc1-c1cc(C(=O)NCc2ccc(C(F)(F)F)cc2)[nH]n1	none
CCOC(=O)c1oc2ccc(/C=N/O)c(Cl)c2c1C	none
COc1ccc(C(=O)Nc2cccc(-c3csc(C)n3)c2)cc1S(=O)(=O)N1CCCC1	CHRM1 antagonist 36
COCc1cc(C)nc(SCC(=O)Nc2cccc3cccnc23)c1C#N	CHO-K1 Ca antag 25.3
CCOC(=O)N1CCN(C(=O)c2ccc(N(Cc3ccccc3Cl)S(C)(=O)=O)cc2)CC1	M1 PAM 32.3
O=C(NNC(=O)c1ccc(S(=O)(=O)N2CCCC2)cc1)c1ccc(Br)cc1	none
COc1ccc(CC(=O)OC(C)C(=O)Nc2c(C)n(C)n(-c3ccccc3)c2=O)cc1OC (stereo not given)	none
COc1cccc(CN2CCCC(C(=O)c3ccc4c(c3)OCO4)C2)c1OC (stereo not given)	CHRM1 antagonist 56.7
O=C(CN1CCCC1)NN=C(c1ccccc1)c1ccccc1	CHRM1 antagonist 63.6
CCOc1ccc(-c2noc(CCC(=O)NC3CCCCC3)n2)cc1OC	none
COc1ccc(NC(=O)c2cccnc2)c(OC)c1	CHO-K1 Ca antag 27
COc1cc(-c2cc3nc(NCc4ccco4)ccn3n2)cc(OC)c1OC	CHO-K1 Ca antag 32
Cn1c(=O)[nH]c(=O)c2c1nc(N1CCOCC1)n2CCCSc1ncccn1	CHO-K1 Ca ag 16
CCOc1ccccc1CN1CCN(Cc2ccc(C)o2)CC1CCO (stereo not given)	none
COc1cccc(COc2cc3ccccc3nc2C)c1	CHRM1 antagonist 33.9
CCCCCCCCCCCCN1[C@@H](CC(=O)OC)c2cc(F)ccc2S1(=O)=O	M1 PAM 32
COc1ccc2nc(C)cc(Sc3nc4ccccc4s3)c2c1	CHO-K1 Ca ag 29
